PubChem BioAssay (Tox21)
“And” between values parts separate entries of the source, which are not always exact repeats. Equal values may be shown once. Results filed as inconclusive are left out. The source made the active and inactive calls. Unless noted, calls follow the shape of the dose curve; as a rule, active = well fitted curve in the direction sought with a large enough effect in the repeat runs; inconclusive = weak or mixed curves; inactive = no such curve, though single readings can be large; an effect the other way counts as inactive or inconclusive.

Columns and labels:
[1] = qHTS assay to identify small molecule agonists of the hypoxia (HIF-1) signaling pathway - cell viability counter screen (AID 1224844; calls by dose curve; also: nearly all actives have a fitted effect of over 50% in size)
Outline: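 Tox21 10K compounds were added to HRE-bla ME-180 cells (0.5% dialyzed FBS) and incubated 17 hrs at 37C; ATP-based CellTiter-Glo luminescence then reported cell viability in the same wells.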

[2] = qHTS RealTime-Glo MT Cell Viability Assay in HepG2 cells - 24 hour (AID 1224867); also: nearly all actives have a fitted effect of over 50% in size
Outline: (§1)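 HepG2 cells were seeded at 600 cells/well together with NanoLuc luciferase and a cell-permeant prosubstrate, preincubated 5 h at 37 C/5% CO2, then pin-dosed with compounds in DMSO. Nonlytic luminescence from viable cells was read at each time point.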

[3] = qHTS RealTime-Glo MT Cell Viability Assay in HEK293 cells - 32 hour (AID 1224868); also: top concentration of the series differs between compounds; nearly all actives have a fitted effect of over 50% in size
Outline: (§2)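 HEK293 cells were seeded at 600 cells/well together with NanoLuc luciferase and cell-permeant prosubstrate, preincubated 5 h at 37 C/5% CO2, then given compound in DMSO by pintool. Luminescence from viable-cell prosubstrate reduction was read repeatedly over 40 h.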

[4] = A CellTox Green Cytotoxicity Assay to monitor cytotoxicity in HEK293 cells - 0 hour (AID 1224869); also: nearly all actives have a fitted effect of over 50% in size
Outline: (§3)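 Cytotoxicity was tracked continuously in HEK293 cells by a DNA-binding dye excluded from viable cells. Compounds were transferred in DMSO 5 h after seeding; fluorescence was recorded at intervals up to 40 h.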

[5] = qHTS RealTime-Glo MT Cell Viability Assay in HepG2 cells - 40 hour (AID 1224870); also: nearly all actives have a fitted effect of over 50% in size
Outline: (§4)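 HepG2 cells mixed with RealTime-Glo MT reagents (NanoLuc plus cell-permeant prosubstrate) were seeded at 600 cells/well, incubated 5 h at 37 C/5% CO2, then pinned with compounds in DMSO; nonlytic luminescence tracked viability during 40 h treatment.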

[6] = A CellTox Green Cytotoxicity Assay to monitor cytotoxicity in HEK293 cells - 40 hour (AID 1224871); also: nearly all actives have a fitted effect of over 45% in size
Outline: as §3

[7] = qHTS RealTime-Glo MT Cell Viability Assay in HEK293 cells - 16 hour (AID 1224872)
Outline: as §2

[8] = qHTS RealTime-Glo MT Cell Viability Assay in HepG2 cells - 8 hour (AID 1224873); also: nearly all actives have a fitted effect of over 55% in size
Outline: as §4

[9] = qHTS RealTime-Glo MT Cell Viability Assay in HEK293 cells - 40 hour (AID 1224874); settings: RealTime-Glo luminescence; max response: stronger effect = lower value; also: nearly all actives have a fitted effect of over 50% in size
Outline: (§5)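 Nonlytic bioluminescent viability monitoring. HEK293 at 600 cells/well with reagent; 5 h settle; compound transfer by pintool; plates held at 37 C and read at set time points.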

[10] = A CellTox Green Cytotoxicity Assay to monitor cytotoxicity in HEK293 cells - 24 hour (AID 1224875); also: nearly all actives have a fitted effect of over 45% in size
Outline: as §3

[11] = A CellTox Green Cytotoxicity Assay to monitor cytotoxicity in HepG2 cells - 16 hour (AID 1224876); also: nearly all actives have a fitted effect of over 45% in size
Outline: (§6)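 Real-time, homogeneous cytotoxicity readout: dead-cell DNA staining by CellTox Green in HepG2 monolayers, fluorescence measured at timed intervals up to 40 h of continuous compound exposure.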

[12] = qHTS RealTime-Glo MT Cell Viability Assay in HepG2 cells - 32 hour (AID 1224877); also: nearly all actives have a fitted effect of over 55% in size
Outline: as §1

[13] = A CellTox Green Cytotoxicity Assay to monitor cytotoxicity in HepG2 cells - 40 hour (AID 1224879); also: nearly all actives have a fitted effect of over 40% in size
Outline: as §6

[14] = qHTS assay to identify small molecule agonists of H2AX (AID 1224845; active = well fitted activation curve with a large enough effect in the signal ratio in the repeat runs, not every such curve was filed as active; the % refers to the signal ratio)
Outline: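 Wild-type CHO-K1 cells plated overnight, then exposed 3 hr at 37C to compounds at 15 concentrations (0.76% DMSO). Lysed, then HTRF anti-pH2AX(S139)-cryptate/anti-H2AX-d2 detection after 24 hr at room temperature; emissions 665 and 620 nm.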

[15] = qHTS assay to identify small molecule agonists of the hypoxia (HIF-1) signaling pathway (AID 1224846; active = well fitted activation curve with a large enough effect in the signal ratio in the repeat runs, not every such curve was filed as active; the % refers to the signal ratio)
Outline: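 Steps: seed ME-180 HRE-bla cells (2,000/well, 0.5% dialyzed FBS); incubate 5 hrs at 37C; pin-transfer compounds or DMSO; incubate 17 hrs; add LiveBLAzer B/G substrate CCF4-AM; measure reporter activation by FRET.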

[16] = qHTS assay to identify small molecule agonists of H2AX - cell viability counter screen (AID 1224847; calls by dose curve; also: top concentration of the series differs between compounds; nearly all actives have a fitted effect of over 30% in size)
Outline: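 Cytotoxicity counter screen in wild-type CHO-K1 cells: a 3 hr compound treatment at 37C across 15 concentrations, followed by CellTiter-Glo luminescence to gauge viable cells.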

[17] = A CellTox Green Cytotoxicity Assay to monitor cytotoxicity in HepG2 cells - 24 hour (AID 1224878); also: nearly all actives have a fitted effect of over 45% in size
Outline: as §6

[18] = qHTS RealTime-Glo MT Cell Viability Assay in HEK293 cells - 0 hour (AID 1224880)
Outline: as §5

[19] = qHTS assay to identify small molecule antagonists of the estrogen related receptor (ERR) signaling pathway from Tox21 library (AID 1224848); also: nearly all actives have a fitted effect of over 50% in size
Outline: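 Screening used an ERR reporter line supplied by NTP, exposed for 18 h at 37 C to library compounds delivered in DMSO. Signal was luciferase luminescence developed with ONE-Glo at room temperature for 30 min.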

[20] = qHTS assay to identify small molecule agonists of the estrogen related receptor (ERR) signaling pathway from Tox21 library (AID 1224849; calls by dose curve; also: nearly all actives have a fitted effect of over 15% in size); settings: ERR reporter cell line, ONE-Glo luciferase, 18 h
Outline: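 Agonist signal is luciferase luminescence from an ERR reporter cell line treated 18 h at 37 C with DMSO-dissolved compounds, read 30 min after ONE-Glo addition at room temperature.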
% is scaled to controls: 0 for no effect and ±100 for the full control effect.

O=c1c(O)c(-c2ccc(O)c(O)c2)oc2cc(O)cc(O)c12
inactive: Potency [1] | Potency [2] | Potency [3] | Potency [4] | Potency [5] | Potency [6] | Potency [7] | Potency [8] | max response [9] -22.5% | Potency [10] | Potency [11] | Potency [12] | Potency [13]

CCc1cccc(O)c1
inactive: Potency [1] | Potency [14] | outcome [15] | Potency [16] | Potency [2] | Potency [3] | Potency [4] | Potency [5] | Potency [6] | Potency [7] | Potency [8] | max response [9] -1.01% and 0% | Potency [10] | Potency [11] | Potency [12] | Potency [17] | Potency [13] | Potency [18]

O=C(Cl)c1ccc(C(=O)Cl)cc1
inactive: Potency [1] | Potency [14] | outcome [15] | Potency [16] | Potency [2] | Potency [3] | Potency [4] | Potency [5] | Potency [6] | Potency [7] | Potency [8] | max response [9] -18.9% and 3.42% | Potency [10] | Potency [11] | Potency [12] | Potency [17] | Potency [13] | Potency [18]

OCC(CO)(CO)CO
inactive: Potency [1] | Potency [14] | outcome [15] | Potency [16] | Potency [2] | Potency [3] | Potency [4] | Potency [5] | Potency [6] | Potency [7] | Potency [8] | max response [9] 2.43% and 2.9% | Potency [10] | Potency [11] | Potency [12] | Potency [13] | Potency [18]

Cc1nnc(NS(=O)(=O)c2ccc(N)cc2)s1
inactive: Potency [1] | Potency [14] | Potency [16] | Potency [2] | Potency [3] | Potency [4] | Potency [5] | Potency [6] | Potency [7] | Potency [8] | max response [9] -1.44% and 9.25% | Potency [10] | Potency [11] | Potency [12] | Potency [13] | Potency [18]

OC[C@H]1O[C@@H](Oc2ccc(O)cc2)[C@H](O)[C@@H](O)[C@@H]1O
inactive: Potency [14] | outcome [15] | Potency [16] | Potency [19] | activity change, positive = activation ([20]; at 42.5 µM (top of the series)) 7.9% | activity change, positive = activation ([20]; at 92.4 µM (top of the series)) 7.42% | Potency [2] | Potency [3] | Potency [4] | Potency [5] | Potency [6] | Potency [7] | Potency [8] | max response [9] 3.45% and 3.98% | Potency [10] | Potency [11] | Potency [12] | Potency [17] | Potency [13] | Potency [18]

CCCCCCCCCCCC(=O)N(C)CC(=O)O
inactive: activity change, negative = cytotoxicity [1] 0.126% [at 6.97 µM] | Potency [14] | outcome [15] | Potency [16] | Potency [2] | Potency [3] | Potency [4] | Potency [5] | cytotoxicity increase [6] 3.46% [at 6.97 µM] | Potency [7] | Potency [8] | max response [9] 1.1% and -15.4% | Potency [10] | Potency [11] | Potency [12] | cytotoxicity increase [13] 1.38% [at 6.97 µM] | Potency [18]

CC[N+](CC)(CC(=O)Nc1c(C)cccc1C)Cc1ccccc1
inactive: Potency [1] | Potency [14] | outcome [15] | Potency [16] | Potency [2] | Potency [3] | Potency [4] | Potency [5] | Potency [6] | Potency [7] | Potency [8] | max response [9] -15.4% and 1.42% | Potency [10] | Potency [11] | Potency [12] | Potency [13] | Potency [18]

Cc1cccc(C)c1[N+](=O)[O-]
inactive: Potency [1] | Potency [14] | outcome [15] | Potency [16] | Potency [2] | Potency [3] | Potency [4] | Potency [5] | Potency [6] | Potency [7] | Potency [8] | max response [9] -0.329% | Potency [10] | Potency [11] | Potency [12] | Potency [17] | Potency [13] | Potency [18]

CC(=O)c1nccs1
inactive: Potency [1] | Potency [14] | outcome [15] | Potency [16] | Potency [2] | Potency [3] | Potency [4] | Potency [5] | Potency [6] | Potency [7] | Potency [8] | max response [9] 1.39% and 3.29% | Potency [10] | Potency [11] | Potency [12] | Potency [13] | Potency [18]

CCCCC(=O)O
inactive: Potency [1] | Potency [14] | outcome [15] | Potency [16] | Potency [2] | Potency [3] | Potency [4] | Potency [5] | Potency [6] | Potency [7] | Potency [8] | max response [9] 6.05% and 6.12% | Potency [10] | Potency [11] | Potency [12] | Potency [13] | Potency [18]

CCCCCCCC(=O)O
inactive: Potency [1] | Potency [14] | outcome [15] | Potency [16] | Potency [2] | Potency [3] | Potency [4] | Potency [5] | Potency [6] | Potency [7] | Potency [8] | max response [9] 3.06% and 7% | Potency [10] | Potency [11] | Potency [12] | Potency [13] | Potency [18]

CCN(CC)CCNC(=O)c1ccc(N)cc1
inactive: Potency [1] | Potency [14] | Potency [16] | Potency [2] | Potency [3] | Potency [4] | Potency [5] | Potency [6] | Potency [7] | Potency [8] | max response [9] 3.82% and 1.96% | Potency [10] | Potency [11] | Potency [12] | Potency [17] | Potency [13] | Potency [18]
